KKLEB cytotox = cytotoxicity in KKLEB CF airway cells, primary screen, cytotoxicity control for CF NF-kB inhibitor project, cell-based, uHTS, fluorescence assay plates | AID 602141, 2011 | activity change (cytotoxicity), % at 5 µM | KKLEB CF airway cells viability, ATPlite luminescence, overnight; active compounds read low; cells stimulated with P. aeruginosa culture filtrate | 360,000 tested, 0.36% active;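 active means corrected activity change at or below -50% at 5 µM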
CF NFkB inh = inhibitors of PAF-induced NF-kB signaling, primary screen, cell-based, GFP fluorescence, uHTS; 360,000 tested, 0.86% active; inhibition, % at 5 µM; KKLEB NF-kB-GFP reporter, GFP fluorescence overnight; AID 588850, 2011;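 active means at least 50% inhibition at 5 µM, scaled per plate between neutral and stimulator controls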;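 further: PAF is a Pseudomonas aeruginosa culture filtrate used as stimulus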
TROY signal inh = inhibitors of TROY-driven NF-kB signaling, primary screen, Q293 LMP1-TROYcd cells, NF-kB luciferase, uHTS; Q293 LMP1-TROYcd NF-kB luciferase reporter, 4 h; inhibition, % at 10 µM; 360,000 tested, 0.98% active;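 active means compounds whose plate-normalised and pattern-corrected inhibition of the luciferase reporter signal at the single screening dose is 50% or more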
HIF-2a block = HIF-2a reporter inhibitors, primary screen, luminescence, 786-0 RCC cells; 360,000 tested, 0.72% active; AID 624352, 2012; inhibition, % at 18.8 µM; 786-0 RCC cells HIF-2a reporter, luciferase luminescence, overnight;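 active means inhibition of the luminescence signal of 40% or more relative to plate controls, in a single-dose primary screen at 18.75 µM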
Peg3 prom inh-1 = Peg3 promoter-driven luciferase inhibitors, primary screen, cell-based, HeLa, luciferase luminescence. HeLa PEG-Prom luciferase reporter, overnight. inhibition, % at 20 µM. 360,000 tested, 1.7% active. AID 588405, 2011;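 active means inhibition of at least 50% at 20 µM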
TWEAK Fn14 block = inhibitors of TWEAK-Fn14 signaling, primary screen, luciferase reporter cells, uHTS. TWEAK-stimulated Fn14 reporter cells, luciferase luminescence, 8 h. inhibition, % at 10 µM. 360,000 tested, 2% active; in the data active means inhibition above about 50%
Peg3 prom inh-2 = Peg3 promoter reporter inhibitors, retest, confirmation, cell-based, HeLa, luciferase reporter, single concentration; inhibition, % at 20 µM; 1,300 tested, 84% active; HeLa PEG-Prom luciferase reporter, luminescence, overnight; shares compounds with Peg3 prom inh-1;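 active means at 20 µM dose, 40% or more inhibition averaged across four replicates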
Hits are given with their value; - = inactive; . = not tested or not shown. Rows were chosen to be rich in hits. Some 4% of all compounds tested hit in one or more screens of this group.

SMILES	KKLEB cytotox	CF NFkB inh	TROY signal inh	HIF-2a block	Peg3 prom inh-1	TWEAK Fn14 block	Peg3 prom inh-2
CC(=O)Nc1ccc(S(=O)(=O)N(Cc2ccco2)Cc2cc3ccccc3[nH]c2=O)cc1	-	-	-	-	60	-	55
NC(=O)CC(NC(=O)Cc1cccc2ccccc12)c1ccc(NC2CCCCC2)c([N+](=O)[O-])c1 (stereo not drawn)	-	-	-	-	78	-	-
COc1cccc(CN(C)C(=O)c2cc(-c3cccs3)nc3ccccc23)c1	-	-	-	-	61	-	67
Cc1cccc(NC(=O)COc2ccc3c(c2)CCC3)n1	-	-	-	-	-	-	.
O=S1(=O)CC(N2CCCCC2)CN1Cc1cn(Cc2ccccc2)nn1 (stereo not drawn)	.	.	-	-	.	-	.
COc1ccc(S(=O)(=O)/N=C2\C=C(Nc3ccc(O)cc3)C(=O)c3ccccc32)cc1	-74	101	-	-	104	101	98
COC(=O)c1nnn(CC(=O)Nc2ccc(C)c(F)c2)c1C(=O)OC	-	-	-	-	-	-	.
Nn1c(SCC(=O)Nc2c(F)cc(F)cc2Br)nnc1C1CCCCC1	-	-	-	-	-	-	.
COc1cc(NC(=O)c2cccc(C)c2)ccc1NC(=O)c1cc2ccccc2o1	-	-	-	-	59.5	-	50.2
CCOC(=O)C1=C(COC(=O)CCOc2ccc(OC)cc2)NC(=O)NC1C (stereo not drawn)	-	-	-	-	-	-	.
CCCCC(=O)NC(c1ccc(Cl)cc1)c1ccc2cccnc2c1O (stereo not drawn)	-	-	-	-	62	-	69
O=c1c2c3c(sc2nc(N2CCNCC2)n1CCc1ccccc1)CCCCC3	-	-	-	-	105	-	96
COc1ccc(C(=O)N(Cc2sccc2C)C2CCS(=O)(=O)C2)cc1 (stereo not drawn)	-	-	-	-	-	-	.
COc1ccccc1-c1cnc(C(O)c2ccc(C)c(F)c2)[nH]1 (stereo not drawn)	-	-	-	-	-	-	.
CCCCCOc1ccc(C(=O)C(c2ccccc2)N2CCOCC2)cc1 (stereo not drawn)	-	-	-	-	-	-	.
COc1cc(-c2cc(C(=O)N(C)Cc3ccccc3)c3ccccc3n2)cc(OC)c1OC	-	-	-	-	56	-	52
C=CCN=C1NN=C(c2cc(C)n(CC=C)c2C)CS1	-	-	-	58	74	-	82
CNc1nc(-c2ccccc2)c2sccc2n1	-	-	-	-	-	-	.
COc1ccc(/C=N/n2c(=O)[nH]c3c([nH]c4ccc(C)cc43)c2=O)cc1CN1CCOCC1	-	-	-	-	-	-	.
COc1ccc(CCNC(=O)c2ccc(CS(=O)(=O)c3ccc(Cl)cc3)o2)cc1OC	-	-	-	-	-	-	.
Cc1nc(N2CCN(c3ccccn3)CC2)c2c(C)c(C(=O)Nc3ccccc3F)sc2n1	-	-	-	-	73	-	66
COc1ccc2c(c1)C=C([C@@H]1C[C@H]3CN(c4ccccc4)C(=O)[C@]34CCCN14)CO2	-	-	-	-	71	-	53
CC(=O)Nc1cccc(CCc2nc3ccccc3[nH]2)c1	-	-	-	-	-	-	.
NC(=O)c1nsc(C(=O)N(c2ccccc2F)C(C(=O)NCc2ccccc2)c2ccc(O)cc2)c1N (stereo not drawn)	-54	90	-	-	75	-	57
COc1cccc2c1C(=N)c1c(O)c3c(c(O)c1C2=O)CC(O)(C(C)=O)CC3OC1CC(N)C(O)C(C)O1 (stereo not drawn)	-	-	-	-	98.3	-	96.1
C/C(=N\NC(=O)c1cc(C2CC2)nc2ccccc12)c1ccc(O)cc1O	-	-	-	-	56	-	65
CC(Sc1nnc(-c2ccco2)o1)C(=O)NCCC1=CCCCC1 (stereo not drawn)	-	-	-	-	-	-	.
